This is a sample that favours compounds with a hit; in the whole collection about 19% have one here.
HepG2 tox: HepG2 cytotoxicity, counter-screen for TGF-b inhibitors; HepG2 CAGA-GFP viability, ATP luminescence, 18 h; Potency, µM (series often up to 46.1 µM), for the others: at the top dose activity change, negative = cytotoxicity, hits mostly cytotoxic; actives 0.76% (n = 410,000); AID 588856; also: potency is read from the fitted curve at half-maximal effect
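CellTiter-Glo luminescence gave cytotoxicity after 18 hours at 37 degrees C. The cells were HepG2 CAGA-GFP in 1% FBS DMEM, stimulated with 500 pg/mL TGF-beta after compound addition. %Activity was normalised to no-cell wells (complete cell-killing) and DMSO (no toxicity), and curves were fitted and classified.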
TGFb SMAD3 inh: inhibitors of TGF-b signaling; HepG2 CAGA-GFP TGF-b/SMAD3 reporter, GFP fluorescence, 18 h; TGF-beta stimulated, 500 pg/mL final; Potency, µM (top dose mostly 46.1 µM), for inactives: top-dose activity, negative = inhibition, actives largely listed as inhibitors; actives 1.2% (n = 410,000); also: potency is read from the fitted curve at half-maximal effect; % is scaled to controls: 0 for no effect and ±100 for the full control effect; nearly all actives have a fitted effect of over 65% in size
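HEPG2 CAGA-GFP reporter cells (1000/well, DMEM with 1% FBS) received compounds, then recombinant TGF-beta at 500 pg/mL final for 18 hours at 37 degrees C. Per-cell GFP summed per well was normalised to unstimulated and stimulated DMSO controls before curve fitting.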
TDP1 cell noCPT: qHTS for Inhibitors of human tyrosyl-DNA phosphodiesterase 1 (TDP1): qHTS in cells in absence of CPT | DT40 Tdp1-/- hTDP1 cells, no CPT, ATP luminescence, 48 h | Potency, µM (doses to about 46.2 µM), inactives show at the top dose activity change, negative = growth inhibition, hits mostly inhibitors | actives 15% (n = 420,000); also: potency is read from the fitted curve at half-maximal effect; % is scaled to controls: 0 for no effect and ±100 for the full control effect; nearly all actives have a fitted effect of over 55% in size
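Seeded 400 DT40-hTDP1 cells/well (vehicle DMSO, no 20 nM CPT); pinned compounds; ≥48 hr at 37 °C; CellTiter-Glo luminescence as viability measure.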
TDP1 block: inhibitors of human tyrosyl-DNA phosphodiesterase TDP1; Q9NUW8; recombinant TDP1, AlphaScreen DNA substrate cleavage; Potency, µM (series often up to 130 µM), inactives show top-dose activity change, negative = inhibition, hits mostly inhibitors; actives 0.28% (n = 350,000); AID 485290; also: potency is read from the fitted curve at half-maximal effect; % is scaled to controls: 0 for no effect and ±100 for the full control effect; nearly all actives have a fitted effect of over 40% in size
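Recombinant human Tdp1 (E. coli-expressed, 1 nM final) preincubated with compounds 15 min at room temperature, then 5'-biotin/3'-phosphotyrosine-FITC DNA substrate (15 nM final) added for 5 min. AlphaScreen beads (10 ug/ml final) added 10 min; cleavage lowers signal.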
IL-1B inflam inh: inhibitors of inflammasome signaling (IL-1 beta secretion). THP-1 LPS/ATP IL-1B secretion, AlphaLISA, 16 h; hits give low values. activity change, % at 57.5 µM. actives 4.7% (n = 360,000). AID 743279; in the data active = activity change below about -50%; inconclusive = mostly about -30% to -49%; also: % is scaled to controls: 0 for no effect and ±100 for the full control effect
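Secreted IL-1B measured by AlphaLISA bead assay after 16 h compound exposure of THP-1 cells; compounds (final up to 57.5 uM) added 1 h before LPS (250 ng/mL) and ATP (1.25 mM) stimulation; lower signal means less secretion.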
DT40 TDP1 CPT: growth inhibition of DT40 Tdp1-/-;hTDP1 cells with camptothecin (screen for TDP1 inhibitors). chicken DT40 Tdp1-/-;hTDP1 cells + 20 nM CPT, ATP luminescence, 48 h. Potency, µM (doses to about 46.2 µM), without a hit: at the top dose activity change, negative = growth inhibition, usual class: inhibitors. actives 12% (n = 420,000). AID 686979; also: potency is read from the fitted curve at half-maximal effect; % is scaled to controls: 0 for no effect and ±100 for the full control effect; nearly all actives have a fitted effect of over 55% in size
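Cell growth measured by CellTiter-Glo luminescence after a minimum 48 h, 37 C compound exposure with 20 nM CPT in Tdp1-knockout DT40 cells stably expressing hTDP1, seeded 400/well; qHTS titration format.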
* marks the source's active call; other numbers are inactive results. Unless noted, calls follow the shape of the dose curve; as a rule, active = well fitted curve in the direction sought with a large enough effect; inconclusive = small, poorly fitted or top-dose-only effect, or another doubt; inactive = no such curve, though single readings can be large; an effect the other way counts as inactive or inconclusive.

Screening COc1ccc(-c2coc3c(C(=O)NCCc4ccccc4)cccc23)c(C)c1 returned HepG2 tox -2%, TGFb SMAD3 inh inconclusive, TDP1 cell noCPT 16µM*, IL-1B inflam inh -28 and DT40 TDP1 CPT 16µM*.
Cc1cc(C)c(S(=O)(=O)n2cnc(C)c2)c(C)c1 was read as HepG2 tox 8%, TGFb SMAD3 inh 1%, TDP1 cell noCPT -3%, TDP1 block 3% and DT40 TDP1 CPT -2%.
`Cc1cccc(-n2c(=O)c3c4c(sc3n3c(C)nnc23)CCCC4)c1` gave HepG2 tox 7%, TGFb SMAD3 inh 20%, TDP1 cell noCPT -19%, TDP1 block 6% and DT40 TDP1 CPT inconclusive.
Screening Cc1ccc(C)c(S(=O)(=O)N2CCN(C(=O)CCc3c[nH]c4ccccc34)CC2)c1 returned HepG2 tox -16%, TGFb SMAD3 inh -4%, TDP1 cell noCPT -22%, TDP1 block 5%, IL-1B inflam inh -6 and DT40 TDP1 CPT -5%.
Cc1ccc(-c2noc(CCC(=O)NCCN3CCN(Cc4ccccc4)CC3)n2)cc1 was read as HepG2 tox 1.3µM*, TGFb SMAD3 inh 22%, TDP1 cell noCPT 18µM*, TDP1 block 8%, IL-1B inflam inh -30 and DT40 TDP1 CPT inconclusive.
Screening CCOC(=O)c1ccc(S(=O)(=O)N2CCC(C(=O)NCC3COc4ccccc4O3)CC2)cc1 (configuration not stated) returned HepG2 tox -19%, TGFb SMAD3 inh -5%, TDP1 cell noCPT 23µM*, IL-1B inflam inh -8 and DT40 TDP1 CPT 21µM*.
COc1ccc(/C=N/NC(=O)c2cc(-c3cccnc3)nc3ccccc23)c(OC)c1 was read as HepG2 tox 1%, TGFb SMAD3 inh 5%, TDP1 cell noCPT 4.6µM*, TDP1 block 3%, IL-1B inflam inh 27 and DT40 TDP1 CPT inconclusive.
`CCOc1ccc2c(c1)c(=O)c(S(=O)(=O)c1ccc(CC)cc1)cn2Cc1cccc(Cl)c1` gave HepG2 tox -17%, TGFb SMAD3 inh 3%, TDP1 cell noCPT -23%, TDP1 block 9% and DT40 TDP1 CPT -23%.
`NCC(O)c1ccc(O)c(O)c1` (configuration not stated) gave HepG2 tox -1%, TGFb SMAD3 inh 1%, TDP1 cell noCPT 11%, TDP1 block inconclusive, IL-1B inflam inh 17 and DT40 TDP1 CPT 3%.
Screening Brc1cccc(CNCCCN2CCOCC2)c1 returned HepG2 tox -1%, TGFb SMAD3 inh -12%, TDP1 cell noCPT inconclusive, TDP1 block 1%, IL-1B inflam inh 32 and DT40 TDP1 CPT 23µM*.
O=C(NCCCc1ccncc1)C1CCC(=O)N(CCc2cccc(F)c2)C1 (configuration not stated) was read as HepG2 tox 2%, TGFb SMAD3 inh 0%, TDP1 cell noCPT 1%, TDP1 block 1%, IL-1B inflam inh -6 and DT40 TDP1 CPT 0%.

Screening results (PubChem)
